Source: PubChem BioAssay (Tox21)
Results filed as inconclusive are left out. Activity calls are given as the source filed them. Unless noted, the call rests on the fitted dose curve.

Key:
[1] = Nuclear factor erythroid 2-related factor 2/antioxidant responsive element (Nrf2/ARE) small molecule agonists: qHTS cell viability counter screen in human keratinocytes (AID 1919968; active means well fitted curve in the direction sought with a large enough effect in the repeat runs; an effect the other way counts as inactive or inconclusive; further: nearly all actives have a fitted effect of over 55% in size)
Summary of the method: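 Cells of the KeratinoSens line were plated at 1,500 per well and left for 5 h before compound transfer from DMSO stocks. After a 23 h incubation (37 C, 5% CO2), CellTiter-Fluor was added. Signal was taken as fluorescence intensity 1 h later.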

[2] = Nuclear factor erythroid 2-related factor 2/antioxidant responsive element (Nrf2/ARE) small molecule agonists: luciferase reporter gene qHTS assay in human keratinocytes (AID 1919969); further: nearly all actives have a fitted effect of over 35% in size; further: potency means the concentration at half of the fitted maximal effect
[3] = biological target: Gonadotropin-releasing hormone receptor (Homo sapiens) (UniProt P30968); experiment: Human gonadotropin-releasing hormone receptor (GnRHR) small molecule agonists, calcium flux assay in GnRHR-HEK293 cells (AID 1920063); further: nearly all actives have a fitted effect of over 35% in size
Summary of the method: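 Compounds dissolved in DMSO are pin-transferred onto dye-loaded GnRHR-HEK293 cells, which were seeded 18 h before at 37 C/5% CO2. Calcium signal is read as fluorescence intensity at 1 s intervals for 3 min.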

[4] = biological target: KiSS-1 receptor (Homo sapiens) (UniProt Q969F8); experiment: Human kisspeptin (KISS1R) small molecule agonists, calcium flux assay in KISS1R-HEK293 cells (AID 1920064; active means well fitted curve in the direction sought with a large enough effect in the repeat runs; an effect the other way counts as inactive or inconclusive)
Summary of the method: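 Cell line: HEK293, stable human KISS1R. Dye loading 1 h at 37 C after 18 h culture. Read: kinetic fluorescence, 480/540 nm, 3 min at 1 s intervals.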

[5] = G protein-coupled receptor (GPCR) small molecule agonists, calcium flux assay: HEK293 wild type cell line counter screen (AID 1920065)
Summary of the method: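 Tox21 10K compounds, 15 concentrations each in triplicate, pin-transferred in DMSO onto dye-loaded cells; kinetic read at 480/540 nm for 3 min, 1 s intervals.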

[6] = p53 small molecule agonists, cell-based qHTS assay with human liver microsomes: qHTS cell viability counter screen (AID 1963579); further: nearly all actives have a fitted effect of over 45% in size
Summary of the method: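 After the 460/530 nm beta-lactamase read, CellTiter-Glo was added to the same wells and luminescence measured after 30 min at room temperature, giving viability of p53RE-bla cells treated 16 h with compounds plus microsomes and NADPH.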

[7] = p53 small molecule agonists, cell-based qHTS assay with rat liver microsomes: qHTS cell viability counter screen (AID 1963580); further: nearly all actives have a fitted effect of over 45% in size; further: potency means the concentration at half of the fitted maximal effect
Summary of the method: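 Counter screen for cytotoxicity under metabolic activation: rat liver microsomes and NADPH, 0.5 mg/mL final each, added with compounds to p53RE-bla HCT-116 cells; 16 h at 37 C, then ATP luminescence read.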

[8] = p53 small molecule agonists, cell-based qHTS assay: qHTS cell viability counter screen (AID 1963581); further: nearly all actives have a fitted effect of over 45% in size
Summary of the method: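 ATP content measured by luminescence in HCT-116 p53RE-bla cells treated 16 h at 37 C, same wells as the reporter screen.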

[9] = cAMP Responsive Elements (CRE) small molecule agonists, cell-based qHTS assay (AID 1963590)
Summary of the method: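 HEK 293T cells stably bearing CRE-bla were plated at 2,000 cells per well and rested 18 h. Compounds, positive controls or DMSO were added for 3 h at 37 C. LiveBLAzer B/G substrate was then loaded for 2 h at room temperature.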

[10] = biological target: Beta-2 adrenergic receptor (Homo sapiens) (UniProt P07550); experiment: Adrenergic beta2 receptor (ADRB2) small molecule antagonists, cell-based qHTS assay (AID 1963592); further: series mostly up to about 92 µM; nearly all actives have a fitted effect of over 50% in size
Summary of the method: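 Assay format: CHO-ADRB2 cells, 18-20hr seeding at 37C/5% CO2, then compound plus 1nM isoproterenol agonist mix for 0.5hr RT. Homogeneous time-resolved fluorescence cAMP detection after 1hr, expressed as 665/615 nm ratio.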

[11] = biological target: D(2) dopamine receptor (Homo sapiens) (UniProt P14416); experiment: Dopamine D2 receptor (DRD2) small molecule agonists, cell-based qHTS assay (AID 1963594); further: nearly all actives have a fitted effect of over 35% in size; further: potency means the concentration at half of the fitted maximal effect
Summary of the method: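 HEK293 cells stably expressing DRD2 were cultured 24 h at 37 C, then given Ro20-1724 (0.1 mM final) and compounds for 10 min at room temperature. NKH477 (200nM) was then added for 30 min. cAMP was read by HTRF.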

[12] = biological target: D(2) dopamine receptor (Homo sapiens) (UniProt P14416); experiment: Dopamine D2 receptor (DRD2) small molecule antagonists, cell-based qHTS assay (AID 1963595; active means well fitted inhibition curve with a large enough effect in the signal ratio in the repeat runs, with a control signal flat; the % refers to the signal ratio)
Summary of the method: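 HEK293 cells stably expressing DRD2, preincubated with 0.1 mM Ro20-1724 and compounds 10 min, were stimulated with 200 nM NKH477 plus 12 nM quinpirole for 30 min at room temperature; cAMP measured by HTRF (665/620 nm).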

[13] = biological target: 5-hydroxytryptamine receptor 2A (Homo sapiens) (UniProt P28223); experiment: 5-hydroxytryptamine receptor 2A (HTR2A) small molecule antagonists, cell-based qHTS assay (AID 1963586); further: nearly all actives have a fitted effect of over 45% in size
Summary of the method: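 CHO cells stably expressing human HTR2A were plated for 18 h at 37 C, then loaded with calcium dye for 1 h. Compounds were preincubated 5 min at room temperature before DOI (4 nM solution) was added. Kinetic fluorescence was read for 3 min.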

[14] = biological target: 5-hydroxytryptamine receptor 2A (Homo sapiens) (UniProt P28223); experiment: 5-hydroxytryptamine receptor 2A (HTR2A) small molecule agonists, cell-based qHTS assay (AID 1963587); further: nearly all actives have a fitted effect of over 30% in size; further: potency means the concentration at half of the fitted maximal effect
Summary of the method: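 HTR2A-CHO cells, plated 18 h at 37 C/5% CO2, dye-loaded 1 h at 37 C; compounds in DMSO added by pin tool (agonist mode). Intracellular calcium flux read as kinetic fluorescence on FDSS over 2 min at 1 s intervals.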

[15] = biological target: Muscarinic acetylcholine receptor M1 (Homo sapiens) (UniProt P11229); experiment: Cholinergic receptor muscarinic 1 (CHRM1) small molecule agonists, cell-based qHTS assay (AID 1963589); further: nearly all actives have a fitted effect of over 35% in size
Summary of the method: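 Homogeneous fluorescence calcium flux, agonist mode. Human M1-expressing CHO cells; compound dosed at 15 concentrations, three independent runs; signal sampled every 1 sec.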

[16] = biological target: Muscarinic acetylcholine receptor M1 (Homo sapiens) (UniProt P11229); experiment: Cholinergic receptor muscarinic 1 (CHRM1) small molecule antagonists, cell-based qHTS assay (AID 1963588); further: nearly all actives have a fitted effect of over 40% in size
Summary of the method: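 Compounds were tested at 15 concentrations in three independent runs. Dye-loaded CHRM1-CHO cells were exposed 5 min at room temperature before stimulation by acetylcholine added at 50nM. Intracellular calcium was read kinetically on FDSS for 3 min.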

[17] = cAMP Responsive Elements (CRE) small molecule antagonists, cell-based qHTS assay (AID 1963591; active means well fitted inhibition curve with a large enough effect in the signal ratio in the repeat runs, not every such curve was filed as active; the % refers to the signal ratio)
Summary of the method: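 First, CRE-bla HEK293T cells settled 18 h at 37 C. Next, compound and 0.25 uM final NKH477 were applied for 3 h. Last, LiveBLAzer B/G substrate was loaded for 2 h at room temperature.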

[18] = biological target: Beta-2 adrenergic receptor (Homo sapiens) (UniProt P07550); experiment: Adrenergic beta2 receptor (ADRB2) small molecule agonists, cell-based qHTS assay (AID 1963593);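 further: CHO cells stably overexpressing human ADRB2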
Summary of the method: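 CHO cells stably over-expressing ADRB2 were plated overnight at 37C, then dosed with compounds plus a stimulation mix containing 100uM IBMX and 25uM Ro-20-1724 for 0.5hr at room temperature. cAMP was measured by HTRF competition, 1hr.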

Measured: Potency

Beta-2 adrenergic receptor (Homo sapiens), sequence (P07550 whole entry, looked up): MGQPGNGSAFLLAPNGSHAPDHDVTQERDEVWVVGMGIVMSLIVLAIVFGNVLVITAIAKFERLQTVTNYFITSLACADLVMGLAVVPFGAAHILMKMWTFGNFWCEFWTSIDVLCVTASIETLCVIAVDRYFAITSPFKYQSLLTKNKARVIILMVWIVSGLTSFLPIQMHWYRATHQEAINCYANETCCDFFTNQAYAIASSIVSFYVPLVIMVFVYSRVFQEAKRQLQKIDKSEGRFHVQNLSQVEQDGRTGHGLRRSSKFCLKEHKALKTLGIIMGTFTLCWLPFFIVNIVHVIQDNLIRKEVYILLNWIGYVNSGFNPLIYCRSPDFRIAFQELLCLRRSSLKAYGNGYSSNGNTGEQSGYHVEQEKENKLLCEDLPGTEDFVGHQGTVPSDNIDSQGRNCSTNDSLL
Gonadotropin-releasing hormone receptor (Homo sapiens), sequence (P30968 whole entry, looked up): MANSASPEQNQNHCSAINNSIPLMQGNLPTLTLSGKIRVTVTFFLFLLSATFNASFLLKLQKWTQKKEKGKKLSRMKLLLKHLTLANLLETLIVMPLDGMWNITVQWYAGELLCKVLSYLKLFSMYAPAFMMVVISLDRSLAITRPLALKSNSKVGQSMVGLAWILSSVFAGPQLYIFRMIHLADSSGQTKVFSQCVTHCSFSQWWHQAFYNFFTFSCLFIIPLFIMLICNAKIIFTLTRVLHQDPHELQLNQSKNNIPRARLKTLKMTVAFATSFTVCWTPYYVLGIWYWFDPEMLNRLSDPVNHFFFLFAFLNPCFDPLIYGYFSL
Muscarinic acetylcholine receptor M1 (Homo sapiens), sequence (P11229 whole entry, looked up): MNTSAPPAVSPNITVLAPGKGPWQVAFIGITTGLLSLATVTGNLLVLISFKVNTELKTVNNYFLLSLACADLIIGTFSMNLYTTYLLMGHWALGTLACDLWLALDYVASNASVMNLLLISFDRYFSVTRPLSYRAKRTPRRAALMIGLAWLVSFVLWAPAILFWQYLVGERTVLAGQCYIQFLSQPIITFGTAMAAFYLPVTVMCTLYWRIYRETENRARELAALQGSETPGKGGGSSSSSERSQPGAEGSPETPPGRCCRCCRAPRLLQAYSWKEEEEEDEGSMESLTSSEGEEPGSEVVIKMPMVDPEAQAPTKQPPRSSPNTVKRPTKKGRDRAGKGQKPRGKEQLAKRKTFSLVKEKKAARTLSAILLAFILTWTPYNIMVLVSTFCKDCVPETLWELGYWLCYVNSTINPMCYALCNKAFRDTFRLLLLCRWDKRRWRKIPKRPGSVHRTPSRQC
5-hydroxytryptamine receptor 2A (Homo sapiens), sequence (P28223 whole entry, looked up): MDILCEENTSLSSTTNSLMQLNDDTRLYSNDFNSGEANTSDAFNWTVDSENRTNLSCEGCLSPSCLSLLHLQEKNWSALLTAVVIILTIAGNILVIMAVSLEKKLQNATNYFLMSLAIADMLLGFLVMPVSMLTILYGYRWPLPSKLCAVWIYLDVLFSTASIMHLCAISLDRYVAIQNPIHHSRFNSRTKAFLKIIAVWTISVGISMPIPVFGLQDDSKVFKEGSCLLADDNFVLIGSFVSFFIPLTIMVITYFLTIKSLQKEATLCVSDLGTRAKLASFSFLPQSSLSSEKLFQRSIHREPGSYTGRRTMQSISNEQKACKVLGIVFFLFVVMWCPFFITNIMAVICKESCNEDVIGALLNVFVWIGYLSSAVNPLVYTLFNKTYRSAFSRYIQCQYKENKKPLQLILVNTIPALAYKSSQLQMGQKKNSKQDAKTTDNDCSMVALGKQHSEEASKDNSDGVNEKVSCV
D(2) dopamine receptor (Homo sapiens), sequence (P14416 whole entry, looked up): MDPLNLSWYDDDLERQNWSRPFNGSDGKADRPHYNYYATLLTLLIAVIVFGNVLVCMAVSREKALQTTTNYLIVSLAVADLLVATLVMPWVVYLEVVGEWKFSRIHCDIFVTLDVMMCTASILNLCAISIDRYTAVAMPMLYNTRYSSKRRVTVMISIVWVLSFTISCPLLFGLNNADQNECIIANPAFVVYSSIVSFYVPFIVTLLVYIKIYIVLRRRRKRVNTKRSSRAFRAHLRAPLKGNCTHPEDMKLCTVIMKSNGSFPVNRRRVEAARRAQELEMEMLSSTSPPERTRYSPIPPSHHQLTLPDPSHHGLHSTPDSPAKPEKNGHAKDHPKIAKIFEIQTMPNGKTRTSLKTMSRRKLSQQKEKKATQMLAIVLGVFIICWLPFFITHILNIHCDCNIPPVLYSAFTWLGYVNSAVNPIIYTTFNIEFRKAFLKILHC
KiSS-1 receptor (Homo sapiens), sequence (Q969F8 whole entry, looked up): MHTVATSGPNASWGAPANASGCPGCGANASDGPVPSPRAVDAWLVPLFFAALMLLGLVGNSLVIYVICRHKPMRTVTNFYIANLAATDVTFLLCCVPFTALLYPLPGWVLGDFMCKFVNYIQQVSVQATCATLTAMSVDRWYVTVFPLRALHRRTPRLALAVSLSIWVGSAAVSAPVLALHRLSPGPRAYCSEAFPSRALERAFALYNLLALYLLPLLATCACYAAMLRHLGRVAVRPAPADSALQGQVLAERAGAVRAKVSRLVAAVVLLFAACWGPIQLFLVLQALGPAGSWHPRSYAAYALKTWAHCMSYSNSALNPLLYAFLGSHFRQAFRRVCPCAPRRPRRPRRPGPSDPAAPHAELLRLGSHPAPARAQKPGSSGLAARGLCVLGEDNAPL

CC(C)CC(N(C)C)C1(c2ccc(Cl)cc2)CCC1 (centres undefined)
active: [7] 0.793 µM
not listed: [13] | [14] | [15] | [16] | [17] | [18]
inactive: all other assays above

CCOP(=S)(OCC)SC(CCl)N1C(=O)c2ccccc2C1=O (centres undefined)
active: [2] 30.6 µM
not listed: [9] | [10] | [16] | [17] | [18]
inactive: all other assays above

COc1c2c(cc3c1OCO3)CCN(C)C2
active: [14] 1.2 µM | [11] 6.68 µM
not listed: [13]
inactive: all other assays above

CC(C)[C@]12CC(=O)[C@H](C)[C@H]1C2
not listed: [16] | [17]
inactive: all other assays above

CCOC1Oc2ccc(OS(C)(=O)=O)cc2C1(C)C (centres undefined)
not listed: [14] | [16]
inactive: all other assays above
